# In publication PMC8384837, “Expanding the binding specificity for RNA recognition by a PUF domain”:
# Target: PUM1 PUF domain R3-CFG (Homo sapiens, UniProt Q14671 828-1176, R936F;Q939G)
# Assay: yeast three-hybrid, YBZ-1, SC-Leu-His + 0.5 mM 3-AT, 4 days
# Details: tags: N-Gal4 AD-HA kept; label: inside an RPR1-promoter hybrid RNA with tandem MS2 sites; ssRNA
# Outline: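 A centromeric plasmid in strain YBZ-1 co-expressed Pumilio-1 PUF domain libraries, randomized at the three base-contacting residues of each repeat, with matching RNA elements; the strain carries a LexA–MS2 coat fusion and a HIS3 reporter. After four days on SC-Leu (input) or SC-Leu-His + 0.5 mM 3-AT (selection), the repeat regions were PCR-amplified and Illumina-sequenced. The interaction score is the log change in variant frequency from input to selection, using log2 and a pseudocount of 1 where absent.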
row,Sequence,binding signal
1,GGCUAGAACUAGUGGAUCCCCCGGCGCCCGGCGGCUCGAGCCCGGGUAAGUGUAAGUAGUCUGCAUGCCGCCGGGCGCCAUGCCUGCAGGUCGACUCUAGAAAACAUG,1.61 log2 enrichment (interaction score)
2,GGCUAGAACUAGUGGAUCCCCCGGCGCCCGGCGGCUCGAGCCCGGGUAAGUGUAAAUAGUCUGCAUGCCGCCGGGCGCCAUGCCUGCAGGUCGACUCUAGAAAACAUG,3.86 log2 enrichment (interaction score)
3,GGCUAGAACUAGUGGAUCCCCCGGCGCCCGGCGGCUCGAGCCCGGGUAAGUGUAAUUAGUCUGCAUGCCGCCGGGCGCCAUGCCUGCAGGUCGACUCUAGAAAACAUG,2.06 log2 enrichment (interaction score)
